{
  "source": "PubChem BioAssay (Tox21)",
  "note": "Results filed as inconclusive are left out. A call without a number means that no potency is given here. The source made the active and inactive calls. Calls follow the shape of the dose curve; as a rule, active = well fitted cell-killing curve with a large enough effect in the repeat runs; inconclusive = weak or mixed curves, or effect the other way; inactive = no such curve, though single readings can be large or run the other way.",
  "data": [
    {"assay": "qHTS assay to identify small molecule agonists of the vitamin D receptor (VDR) signaling pathway - cell viability counter screen (AID 743224); also: nearly all actives have a fitted effect of over 50% in size", "details": "VDR-bla HEK293T viability, CellTiter-Glo luminescence, 16 h; series mostly up to 62.6 µM", "from_the_text": "U.S. Tox21 Program National Center for Advancing Translational Sciences [NCATS] NIH Chemical Genomics Center [NCGC] U.S. Environmental Protection Agency [EPA] National Institutes of Environmental Health Sciences [NIEHS] National Toxicology Program [NTP] U.S. Food and Drug Administration [FDA] Tox21 Assay Overview: The vitamin D receptor (VDR), a member of nuclear hormone receptor superfamily, plays a critical role in calcium homeostasis and bone metabolism. It is also involved in cell differentiation and growth, and thrombogenicity. […] The cytotoxicity of the Tox21 compound library against the VDR-bla cell line was tested in parallel by measuring the cell viability using CellTiter-Glo assay (Promega, Madison, WI) in the same wells.\nTox21 Assay Protocol Summary: VDR-bla cells were dispensed at 2,000 cells/6 uL/well into black wall/clear-bottom 1536-well plates using a Multidrop Combi (Thermo Fisher Scientific, Waltham, MA) dispenser. After the assay plates were incubated at a 37C and 5% CO2 for 4 h, 23 nL of compounds dissolved in DMSO, positive controls or DMSO only was transferred to the assay plate by a Pintool station (Kalypsys, San Diego, CA). The plates were incubated at 37C and 5% CO2 for 16 h. After 1 uL of LiveBLAzerTM B/G FRET substrate was added using a Bioraptr Flying Reagent Dispenser (FRD) workstation (Beckman Coulter, Indianapolis, IN, USA), the plates were incubated at room temperature for 2 h, and fluorescence intensity was measured by an Envision plate reader (PerkinElmer, Shelton, CT). For cell viability readout that measures cytotoxicity, 3 ul/well of CellTiter-Glo reagent was added into the assay plates using a FRD. After 30 min incubation at room temperature, the luminescence intensity in the plates was measured using a ViewLux (PerkinElmer) plate reader.", "values": [
      {"smiles": "CC(Cc1ccccc1)NCCn1cnc2c1c(=O)n(C)c(=O)n2C", "note": "(stereo not given)", "Potency": "inactive"},
      {"smiles": "ClCCCCCCCl", "Potency": "inactive"},
      {"smiles": "Cc1ccc(Cl)c(O)c1", "Potency": "inactive"},
      {"smiles": "CNC(=O)NC(O)C(Cl)(Cl)Cl", "note": "(stereo not given)", "Potency": "inactive"},
      {"smiles": "C=C(C)[C@H]1CN[C@H](C(=O)O)[C@H]1CC(=O)O", "Potency": "inactive"},
      {"smiles": "CCNc1nc(NCC)nc(SC)n1", "Potency": "inactive"},
      {"smiles": "CC(C)C(C)(N)C#N", "note": "(stereo not given)", "Potency": "inactive"},
      {"smiles": "COP(=O)(O)OC", "Potency": "inactive"},
      {"smiles": "O=[N+]([O-])c1cccc(CCl)c1", "Potency": "inactive"},
      {"smiles": "O=C(Cl)C(Cl)Cl", "Potency": "inactive"},
      {"smiles": "COP(=O)(OC)O/C(C)=C/C(=O)N(C)C", "Potency": "inactive"},
      {"smiles": "CCCN1CCC[C@@H]2Cc3[nH]ncc3C[C@H]21", "Potency": "inactive"},
      {"smiles": "CCOC(=O)c1ncn2c1CN(C)C(=O)c1c(I)cccc1-2", "Potency": "inactive"},
      {"smiles": "O=C(O)C(Cl)Br", "note": "(stereo not given)", "Potency": "inactive"},
      {"smiles": "CC(=O)CN(CC(C)=O)N=O", "Potency": "inactive"},
      {"smiles": "CS(=O)(=O)c1ccc(C(=O)C2C(=O)CCCC2=O)c(Cl)c1COCC(F)(F)F", "Potency": "inactive"},
      {"smiles": "CCCCCCC(=O)CCCCCC/C=C/C[C@@H](O)[C@H](O)[C@@](N)(CO)C(=O)O", "Potency": "inactive"},
      {"smiles": "COc1ccc2c(C(=O)c3ccc(Cl)cc3)c(C)n(CC(=O)O)c2c1", "Potency": "inactive"},
      {"smiles": "CC1NCCOC1c1ccccc1", "note": "(stereo not given)", "Potency": "inactive"},
      {"smiles": "CN(C)CCc1c[nH]c2cccc(OP(=O)(O)O)c12", "Potency": "inactive"},
      {"smiles": "CCOC(=O)C(SP(=S)(OC)OC)c1ccccc1", "note": "(stereo not given)", "Potency": "inactive"},
      {"smiles": "C=C(Cl)CSC(=S)N(CC)CC", "Potency": "inactive"},
      {"smiles": "O=C(NC(O)C(Cl)(Cl)Cl)NC(O)C(Cl)(Cl)Cl", "note": "(stereo not given)", "Potency": "inactive"},
      {"smiles": "O=C(Cl)c1ccccc1", "Potency": "inactive"},
      {"smiles": "ClCC1CO1", "note": "(stereo not given)", "Potency": "inactive"},
      {"smiles": "O=C(CCl)NCO", "Potency": "inactive"},
      {"smiles": "CCOc1cc(OP(=S)(OC)OC)nc(CC)n1", "Potency": "inactive"},
      {"smiles": "O=C1CC(=O)NC(=O)N1", "Potency": "inactive"},
      {"smiles": "CC(C)(C1CCC(O)CC1)C1CCC(O)CC1", "note": "(stereo not given)", "Potency": "inactive"},
      {"smiles": "CCC(CC)(CNC(=O)CCCO)c1cccc(OC)c1", "Potency": "inactive"},
      {"smiles": "COC(=O)c1ccccc1CS(=O)(=O)NC(=O)Nc1nc(OC)cc(OC)n1", "Potency": "inactive"},
      {"smiles": "OCC(Cl)CCl", "note": "(stereo not given)", "Potency": "inactive"},
      {"smiles": "CN=CNc1ccc(C)cc1C", "Potency": "inactive"},
      {"smiles": "O=C/C=C/c1ccco1", "Potency": "inactive"},
      {"smiles": "CCC1(c2cccc(O)c2)CCCCN(C)C1", "note": "(stereo not given)", "Potency": "inactive"},
      {"smiles": "CCN1CCCC1CNC(=O)C(O)(c1ccccc1)c1ccccc1", "note": "(stereo not given)", "Potency": "inactive"},
      {"smiles": "CON(C)C(=O)Nc1ccc(Br)c(Cl)c1", "Potency": "inactive"},
      {"smiles": "COC[C@@H](NC(C)=O)C(=O)NCc1ccccc1", "Potency": "inactive"},
      {"smiles": "CCCOC(=O)c1cncn1C(C)c1ccccc1", "note": "(stereo not given)", "Potency": "inactive"},
      {"smiles": "CCN(CCO)CCO", "Potency": "inactive"}
    ]}
  ]
}
